From the supplement of paper PMC11417369 come the findings set out here.

Over roughly 25,000 sequences, “ln(normalized median fluorescence intensity)” has its median near 9.3; the highest 2% begin near 10. The full list was thinned out, with the highest values kept by preference.

The assay relates to PF3D7_0420300 AP2 domain 1 (GST-tagged). Briefly: gcPBM binding intensity (ln(normalized median fluorescence intensity)); higher = stronger DNA binding. The gist of the method: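 Plasmodium falciparum DNA-binding domains carrying a GST tag were expressed in E. coli and applied for 1 h, at about 25 μg on average, to an Agilent 4 × 180k array. The array held primer-extended double-stranded 36-bp intergenic genomic probes together with negative controls, and binding took place in 1× PBS with 1% milk, 0.2 mg/ml BSA, 0.5% salmon testes DNA and 0.03% Triton X-100. An Alexa488 anti-GST antibody detected bound protein, and the array was scanned at 488 nm. Binding intensity is taken as the highest Masliner-normalised natural-log median intensity across replicate spots of either probe orientation.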
As for “AAAAAAAACATCCTCACACATATATATATATATATA [CACACA_site5166]”, the “gcPBM binding intensity (ln)” value was found to be 9.18.
Regarding “CCTCATATTATAGACACACACAAAAAAAATAAAAAA [CACACA_site180]”, the “gcPBM binding intensity (ln)” value was 9.74.
With “ATTAAAAAAGAATATACACACCAAAACTGTTTGTTA [CACACA_site4687]”, the “gcPBM binding intensity (ln)” value came out at 9.21.
The value for “ATATAATATATATATAAACACACAAAAAAAATTATA [CACACA_site8434]” was 9.63; that for “ATATATATATATAACACACGCAAAAAAATTAAATAA [CACACA_site1400]” was 9.69.
The value for “CGCGCACCCAGACACACACACACACCGATATATATA [CACACA_site8687]” was 10.2.
The value for “CAAACACCCAAACACACACACACATACATACATACA [CACACA_site8044]” was 10.2; that for “TAAATATATATATACACACACATACACAAAAAAAAA [CACACA_site3580]” was 10.1; that for “AAAAAAAAAAAACACACACACACATTCAATATAAAA [CACACA_site40]” was 10.
“AAACCGTGGGAGCACACACACACACCCACCCATATA [CACACA_site332]”: the “gcPBM binding intensity (ln)” value came out at 10.2.
The value for “CAAAGACACAAACACACACACACATACATACATACA [CACACA_site453]” was 10.1; that for “CACAAAAATAAATATAAACACACAATAAATAAATAA [CACACA_site8197]” was 9.75.
The value for “ATAATAATTAACCTATGTACATAGGAAAGTCATAAA [XGTACX_site4387]” was 9.29; that for “ACAACATATGTTATCACACACATATAAATATAAATA [CACACA_site7038]” was 9.54; that for “ATATATATATATATATATATATATATATATTATATA [XGTACX_negctrl_site48]” was 8.89.
“CCCATGCATTTTTGCACACACATATATTTATAAATA [CACACA_site6785]”: the “gcPBM binding intensity (ln)” value came to 9.58.
The value for “CGCGCCCAGAAACACACACACACACCGATATATATA [CACACA_site5250]” was 10.3; that for “TACAATATTTTGAGACGTACATATATACATTTACAT [XGTACX_site5880]” was 9.24.
The value for “TACATACATACATACACACACACATATATATACATA [CACACA_site853]” was 10.1; that for “AAAAATTTGGCATACACACACACACCGACACAGACA [CACACA_site4489]” was 10.1.
The value for “CGCAACACTATTTGGGTGCTCTTCAAAAAAAAAAAA [GTGCAC_site9598]” was 8.56.
With “TATATATATATATATACACACACACCCATATATATA [CACACA_site8812]”, the “gcPBM binding intensity (ln)” value amounted to 9.94.
The value for “TTACACATATATATAAATATATATAAATATATATAT [CACACA_negctrl_site150]” was 9.08; that for “AAAAACTATTGTAGGACACACAAAATTCCAATTTTA [CACACA_site1701]” was 9.41.
Regarding “CATATCATTGATTATAGTACACATACCATTTTTTAT [XGTACX_site6572]”, the “gcPBM binding intensity (ln)” value stood at 9.45.
The value for “TTTTTTATATATGTGTGTGTGTGTGTGTCAAGTTTA [GTGCAC_negctrl_site460]” was 10.3; that for “CATATTTTTTCTTAAACACACACATATATATATATA [CACACA_site8920]” was 9.61; that for “AACAAACACAGACACACACACACACCCAAATGATTA [CACACA_site2431]” was 10.2.
With “AAAAAAAAAAAGTACACACATACATATAAATATATA [CACACA_site1809]”, the “gcPBM binding intensity (ln)” value is 9.46.
The value for “TATATTTAGTAAAAAGGTACCATTCTTATTTATATT [CACACA_negctrl_site1165]” was 9.13; that for “CATATATAAAAAAACACACACATATATATATATATA [CACACA_site1195]” was 9.63; that for “GCCTATATGTTTAGTTGTACTCCTAATATTATTTGT [XGTACX_site6060]” was 9.75.
The value for “ATTATATTATATTATACATGCATAATATTATATAAA [TGCATGCA_site647]” was 9.17.
The value for “TATATATATATATATACACACATATATATATTTATA [CACACA_site627]” was 9.39.
As for “TTTTTAATAACACTTTTGAAAAATAAAATAAAATAA [CACACA_negctrl_site821]”, the “gcPBM binding intensity (ln)” value worked out at 8.8.
On to TATATATATATTGAAGTGCAAAATACTGTACGTAAT, for which the “gcPBM binding intensity (ln)” value is 9.4.
The value for “ATATGTAGAATAAAAAAAAAAAAAAAAAAAAAAAAT [CACACA_negctrl_site621]” was 9.39; that for TATATTTTATATATGGTGCAACTTTTATTTAAATAA was 8.77.
The value for “TGTAAGAAATTGAGCGCACACATACATCTGTGGGAT [CACACA_site4945]” was 9.55; that for “ATTAAATACATTAACACACACACAAATAAATACATA [CACACA_site5583]” was 10.3.
The value for “ATATATATATATGTATGTACATATTTTTTTTAACAC [XGTACX_site8475]” was 9.24; that for “AAAAAACAAAAACACACGCACACAAAAAAAAAAAAA [CACACA_site802]” was 9.82; that for “TTAATACCCGGACACACACACACAAAATAAAATACA [CACACA_site4296]” was 10.2.
In the case of “AAAAAAAAGAAAAACACACACATATATATATAGAAT [CACACA_site1006]”, the “gcPBM binding intensity (ln)” value amounted to 10.2.
The value for “AAAAAAAAAAAAAGTACACACATACCTATAAATATA [CACACA_site6937]” was 9.8.
On to “TTTCCCCCATATAATGAACACACACCCTCCTCATAA [CACACA_site8110]”, for which the “gcPBM binding intensity (ln)” value turned out to be 9.85.
The value for “TATATATATATATATGCATGTACATATATTTGTTAT [TGCATGCA_site379]” was 9.57; that for “ATATATGCATATATATGTACATATATATATATATAT [XGTACX_site7403]” was 9.22.
The value for “CAATCAAATAGACACACACACACCTAAACATAAAAG [CACACA_site7322]” was 10.1.
The value for “AAAAAAAAAAAACATACACACATACATACATATATA [CACACA_site8222]” was 9.82; that for “CTATAAATGAATGTTTGTACTTAATAATAAAAGAAA [XGTACX_site3170]” was 9.06; that for “AAATATATATATAGTACATGCAGTAGATAATTTAAT [TGCATGCA_site299]” was 9.51.
Turning to “TCAAAAGAAATAAAAACATGCATAAAAGTAAAAATA [TGCATGCA_site832]”, the “gcPBM binding intensity (ln)” value amounted to 9.33.
“ATATAAAATATTACGTGTACACATAAATAAAAATAA [XGTACX_site3746]”: the “gcPBM binding intensity (ln)” value came out at 9.41.
Turning to “AATATGTCTTAAAAAAGTACATAAATTTTAACTTCA [XGTACX_site6670]”, the “gcPBM binding intensity (ln)” value worked out at 8.84.
The value for “AAAACACTTATGGATTGTACAATAAAAATTATATTA [XGTACX_site7042]” was 9.26; that for “ACCACCATATAACATACATGCATCTTTTTTCCCTTC [TGCATGCA_site583]” was 9.79; that for “TATATATATAAATACACACACACCCTAAAAATATAT [CACACA_site4970]” was 10.1.
For the sequence “ATGTATATGCAAACATGTACATATATAAACATATAT [XGTACX_site4159]”, the “gcPBM binding intensity (ln)” value was 9.16.
The value for “ATATATTATATAAAAAGTACTAAAATAGTAAGATGT [XGTACX_site7493]” was 9.65.
The value for “TACCTATAAAAGTACACACACACACGGATATAAATA [CACACA_site6569]” was 10.3; that for “TTCTTACATGAGTGTACACACTTTTTTTCAGAAAAT [CACACA_site4215]” was 9.19; that for “AATCAAAACATTAAAAAGAAAAAATATATATATATA [CACACA_negctrl_site366]” was 9.03.
The value for “AATATGTGAATATAATCACACACAATACGGAAACAC [CACACA_site8875]” was 10.1; that for “ATATTATATATATACACACACACATGCATGCACCTA [CACACA_site106]” was 10.2.
For the sequence “CACAGATAAATTAACACACACACACCGATATATATA [CACACA_site6049]”, the “gcPBM binding intensity (ln)” value worked out at 10.2.
Take “AAAAAAAAAAAACACACACACACACCGATACATACA [CACACA_site8849]”: the “gcPBM binding intensity (ln)” value came out at 10.3.
The value for “TAATAATAGAAACACACACACATAGACATATATATA [CACACA_site1307]” was 10.1.
The value for “ATAATTTGTGGACACACACACACACCGACATATATA [CACACA_site8718]” was 10.2.
The value for “AAAATACATAGACACACACACACACGGATATAAATA [CACACA_site7643]” was 10.2; that for “TATATCTCATAGTATACACACACACCCACCCACATA [CACACA_site8513]” was 10.3; that for “AAAAAAAACAAACACACACACAAATATTTATATATT [CACACA_site436]” was 10.1.
On to TTTTGTTTTTGTAGAGTGCATAAAGAAGATATGTAT, for which the “gcPBM binding intensity (ln)” value amounted to 9.1.
Regarding “TAAAAAAAATAGCATACACACATATATACCTATATA [CACACA_site4535]”, the “gcPBM binding intensity (ln)” value was found to be 9.72.
The value for “TACAAAAATATATAAACACACAAATATAATATATAT [CACACA_site2942]” was 9.74; that for “TTTGATAAATGATACACACACAATATTTATAAAATA [CACACA_site7040]” was 9.72; that for “ATATTACGCACAAAAAAAAAAAAAAAAAAAAAAAAA [CACACA_negctrl_site941]” was 8.77.
The value for “TTTGTCATTTTATTATGTACTCAGCATATAGGGGGG [XGTACX_site505]” was 10.5.
As for “CATAAAATATAAAACACACACACATATATTTATATA [CACACA_site6247]”, the “gcPBM binding intensity (ln)” value turned out to be 10.
The value for “TTGTTTCTCTTTAAAAGTACAAAAATGGTTACATAT [XGTACX_site3109]” was 8.95; that for “ATAATATCATCAAACGCACACATACATAAATATATT [CACACA_site5230]” was 9.55; that for “AAGGATATAACATACACACACACACCCATATATATA [CACACA_site4142]” was 10.3.
The value for “GTTCATAAATTAAACACACACACACCGCTGGATACC [CACACA_site5779]” was 10.1.
Turning to “AGTATAAAAATAAGCACACACACAAATATATATTTA [CACACA_site923]”, the “gcPBM binding intensity (ln)” value worked out at 10.2.
The value for “AAAACTTTTTTAACAGAAAAATAGGGATACAATATA [CACACA_negctrl_site1708]” was 9.35.
On to “TATAACAAATAAAAATGTACATATATATAATATATA [XGTACX_site6173]”, for which the “gcPBM binding intensity (ln)” value was found to be 9.38.
The value for “CACGCGCCCGGACACACACACACACCCATATATATA [CACACA_site5251]” was 10.2; that for “TACATACACAGACACACACACATATATATATATATA [CACACA_site3557]” was 9.89.
The value for “TATATATAAATAAACACACACAAATATAATAAAAAA [CACACA_site3526]” was 10.1.
The value for “CATAGATACATACACGCACACACATATATATATATA [CACACA_site13]” was 9.87; that for “AACATACACATATACACACACACATATATACCTATA [CACACA_site6643]” was 10.4; that for “AATACAGACAGACACACACACAAAATAAAATACAAA [CACACA_site245]” was 10.1.
In the case of “CATGCAAAAAATTCCACACACACACCCACATATAAA [CACACA_site1229]”, the “gcPBM binding intensity (ln)” value amounted to 9.92.
